# HepG2 tox-1: kills HepG2 cells in TGF-b inhibitor counter-screen; HepG2 CAGA-GFP viability, ATP luminescence, 18 h; Potency, µM (highest dose often 46.1 µM), without a hit: at the top dose activity change, negative = cytotoxicity, actives largely listed as cytotoxic; 410,000 compounds, 0.76% hits
#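 CellTiter-Glo luminescence gave cytotoxicity after 18 hours at 37 degrees C. The cells were HepG2 CAGA-GFP in 1% FBS DMEM, stimulated with 500 pg/mL TGF-beta after compound addition. %Activity was normalised to no-cell wells (complete cell-killing) and DMSO (no toxicity), and curves were fitted and classified.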
# TGFb inhibitor: blocks TGF-b signaling | HepG2 CAGA-GFP TGF-b/SMAD3 reporter, GFP fluorescence, 18 h; TGF-beta stimulated, 500 pg/mL final | Potency, µM (titrated, usually from 46.1 µM), without a hit: top-dose activity, negative = inhibition, usual class: inhibitors | 410,000 compounds, 1.2% hits | AID 588855; also: % is scaled to controls: 0 for no effect and ±100 for the full control effect; nearly all actives have a fitted effect of over 65% in size
#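 Read-out: total well GFP (ex488/em500-530) summed from mean per-cell fluorescence. Cells: HEPG2 CAGA-GFP, 1% FBS DMEM, 18 h at 37 degrees C with 500 pg/mL final TGF-beta. Unstimulated wells served as the full-inhibition control; stimulated DMSO wells = 0%.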
# ATXN viability: cell viability loss in ATXN counter-screen. S2 cells (HEK-293 line with an ATXN2-luciferase reporter) viability, CellTiter-Fluor protease fluorescence, 24 h. Potency, µM (doses to about 56.7 µM), actives largely listed as cytotoxic. AID 651635. 400,000 compounds, 0.49% hits; also: nearly all actives have a fitted effect of over 40% in size
# ALOX12 inh: ALOX12 (human) lipoxygenase inhibition. purified 12hLO, xylenol orange hydroperoxide absorbance. Potency, µM (highest dose often 108 µM), without a hit: top-dose activity change, negative = inhibition, actives largely listed as inhibitors. 580,000 compounds, 1.1% hits. P18054; also: % is scaled to controls: 0 for no effect and ±100 for the full control effect
# Target sequence (P18054 whole entry, looked up): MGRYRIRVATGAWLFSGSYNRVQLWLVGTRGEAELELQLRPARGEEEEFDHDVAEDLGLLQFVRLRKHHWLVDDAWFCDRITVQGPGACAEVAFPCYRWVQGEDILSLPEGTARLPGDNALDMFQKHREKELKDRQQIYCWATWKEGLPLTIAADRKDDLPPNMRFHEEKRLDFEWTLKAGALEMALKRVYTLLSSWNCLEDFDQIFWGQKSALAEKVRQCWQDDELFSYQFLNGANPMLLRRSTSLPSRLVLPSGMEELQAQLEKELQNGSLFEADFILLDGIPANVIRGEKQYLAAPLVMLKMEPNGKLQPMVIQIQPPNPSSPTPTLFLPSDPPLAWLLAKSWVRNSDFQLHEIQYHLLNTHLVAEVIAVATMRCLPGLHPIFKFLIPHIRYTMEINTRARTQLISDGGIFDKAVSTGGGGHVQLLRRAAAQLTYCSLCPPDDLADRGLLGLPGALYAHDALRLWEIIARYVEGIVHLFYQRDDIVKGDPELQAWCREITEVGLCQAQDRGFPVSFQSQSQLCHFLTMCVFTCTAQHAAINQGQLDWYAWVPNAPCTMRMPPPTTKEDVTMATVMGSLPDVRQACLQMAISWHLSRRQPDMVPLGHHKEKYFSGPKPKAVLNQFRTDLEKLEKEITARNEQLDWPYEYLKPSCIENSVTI
#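 Purified human 12hLO (150 nM final) in 25 mM Hepes, 0.01% Triton X-100, pH 7.0 was preincubated 15 min at room temperature with compound. Then 40 uM arachidonic acid was added, 30 min. Hydroperoxide was read by Fe-XO absorbance ratio 573/405 nm.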
# ATXN2 expr inh: inhibitors of ATXN2 expression. HEK-293 ATXN2-luciferase reporter, luminescence, 24 h. Potency, µM (top dose mostly 57 µM), inactives show at the highest dose activity change, negative = inhibition, most hits filed as inhibitors. 360,000 compounds, 0.72% hits. AID 1745845; also: % is scaled to controls: 0 for no effect and ±100 for the full control effect; nearly all actives have a fitted effect of over 55% in size
#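 qHTS (up to 57 uM final) was run with 24 h compound exposure of reporter cells at 37 °C. Each well was multiplexed: SteadyGlo luminescence measured ATXN2-luciferase expression after a fluorogenic Gly-Phe-AFC viability readout (25 uM final).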
# TGFb confirm: TGF-b pathway inhibition, cherry-pick retest | HepG2 CAGA-GFP TGF-b reporter, GFP fluorescence, 18 h; cells stimulated with TGF-beta, 500 pg/mL | Potency, µM (top dose mostly 46.1 µM), without a hit: at the top dose activity, negative = inhibition, actives largely listed as inhibitors | AID 720534 | shares compounds with TGFb inhibitor | 1,600 compounds, 63% hits; also: % is scaled to controls: 0 for no effect and ±100 for the full control effect; nearly all actives have a fitted effect of over 65% in size
# HepG2 tox-2: counter-screen for TGF-b inhibitors: cytotoxicity in HepG2 cells | shares compounds with TGFb inhibitor | HepG2 CAGA-GFP viability, ATP luminescence, 18 h; cells stimulated with TGF-beta, 500 pg/mL | Potency, µM (top dose mostly 46.1 µM), without a hit: top-dose activity, negative = cytotoxicity, hits mostly inhibitors | 1,600 compounds, 27% hits; also: % is scaled to controls: 0 for no effect and ±100 for the full control effect; nearly all actives have a fitted effect of over 70% in size
# CCL64 TGFb inh: orthogonal confirmation of TGF-b inhibitors in CCL64 cells | CCL64 CAGA-GFP reporter, TGF-b stimulated, GFP fluorescence, 18 h | Potency, µM (doses to about 46.1 µM), without a hit: top-dose activity, negative = inhibition, actives largely listed as inhibitors | 1,600 compounds, 41% hits | shares compounds with TGFb inhibitor; also: nearly all actives have a fitted effect of over 65% in size
# COP TGFb inh: blocks TGF-b signaling in HepG2 COP reporter. shares compounds with TGFb inhibitor. HepG2 COP-GFP TGF-b reporter, GFP fluorescence, 18 h; cells stimulated by added recombinant TGF-beta. Potency, µM (doses to about 46.1 µM), without a hit: at the top dose activity, negative = inhibition, hits mostly inhibitors. 1,600 compounds, 3% hits; also: nearly all actives have a fitted effect of over 70% in size
# Numbers without * were called inactive; i = inactive; ? = inconclusive; nt = no result shown; [ ] = dose if it differs, or a comment. Shown are actives, neighbours in structure and some others; about 2.7% of the full set was active somewhere. Calls follow the shape of the dose curve; as a rule, active = well fitted curve in the direction sought with a large enough effect; inconclusive = small, poorly fitted or top-dose-only effect, or another doubt; inactive = no such curve, though single readings can be large; an effect the other way counts as inactive or inconclusive. Potency is read from the fitted curve at half-maximal effect.
SMILES,HepG2 tox-1,TGFb inhibitor,ATXN viability,ALOX12 inh,ATXN2 expr inh,TGFb confirm,HepG2 tox-2,CCL64 TGFb inh,COP TGFb inh
O=C(Nc1ccccc1)Nc1ncc([N+](=O)[O-])s1,-22.9%,3.16µM*,22.4µM*,?,?,13µM*,?,18.4µM*,87.3%
O=C(c1ccc2c(c1)OCO2)C1CCCN(Cc2ccc(OC(F)F)cc2)C1 (centres undefined),-37.6%,?,i,7.2%,nt,?,?,?,11.9%
Cc1ccc(C)c(N2N=C(C(=O)Nc3ccccc3N3CCCC3)CCC2=O)c1,-21.6%,22.4µM*,i,-0.9%,-14.2%,11.6µM*,-14.4%,?,2.1%
C=CCNc1nnc(SCc2coc(-c3ccccc3)n2)s1,nt,nt,nt,0.7%,nt,nt,nt,nt,nt
CC(C)C[C@H]1CNC(=S)N1C[C@H]1CCCN1C[C@H](CC(C)C)N1C[C@H](Cc2ccc(O)cc2)N(CCc2ccccc2)C1=S,-97.1%,7.08µM*,7.08µM*,-86.2%,?,?,20.6µM*,23.1µM*,24.2%
CC(C)Cc1ccc(C(NC(=O)CC2(C(=O)O)CCCC2)c2cccs2)cc1 (centres undefined),nt,nt,nt,-24.2%,nt,nt,nt,nt,nt
COc1ccc([C@H]2CC(=O)C=C(c3ccc(Oc4ccccc4)cc3)C2)cc1OC,-24.7%,7.94µM*,i,8.2%,-19.2%,9.2µM*,-20.9%,?,-1.7%
O=C(NC(=S)Nc1ccc(Br)c(Cl)c1)C1CC1,-34.9%,1.58µM*,i,?,12.0%,0.82µM*,2.06µM*,?,35.4%
CCCCCCC1(C)NC(=S)N(c2ccccc2)N1 (centres undefined),6.9%,-3.1%,i,?,-19.2%,nt,nt,nt,nt
Cc1cccc(N(C)S(=O)(=O)c2ccc(-c3cnc(C4CC4)o3)cc2)c1,-2.4%,7.94µM*,?,24.6%,nt,4.61µM*,?,6.51µM*,30.3%
CCOC(=O)C1=C(C)NC(C)=C(C(=O)OCC)C1/C=C/c1ccccc1OC,4.5%,?,i,-7.6%,-9.0%,nt,nt,nt,nt
Cc1cc(NC(=O)CS(=O)(=O)c2cn(Cc3cccc(Cl)c3)c3ccccc23)no1,3.5%,17.8µM*,?,-0.3%,0.0%,11.6µM*,-11.3%,-23.3%,20.7%
O=C(O)CCCNS(=O)(=O)c1ccc(C(=O)O)cc1,nt,nt,nt,-28.8%,nt,nt,nt,nt,nt
CC(C)C[C@H]1CN=C(Nc2ccccc2)N1CCc1ccc(F)cc1,-32.8%,8.91µM*,i,2.8%,-14.4%,7.31µM*,?,18.4µM*,59.9%
Cc1cc(Cl)c(S(=O)(=O)N2CCN(c3ccccn3)CC2)cc1OCC(=O)NC1CCCCC1,-21.9%,10µM*,?,3.1%,nt,11.6µM*,?,-24.8%,16.1%
Cc1ccc(S(=O)(=O)Nc2ccccc2C(=O)Nc2nc(-c3ccc(F)cc3)cs2)cc1,-34.4%,5.62µM*,?,?,?,5.17µM*,5.8µM*,5.17µM*,93.6%
N=c1n(CCN2CCCCC2)c2ccccc2n1CC(=O)c1cccs1,-49.6%,?,i,1.5%,?,41.4%,?,23.1µM*,50.1%
COc1ccccc1Cc1c(-c2ccco2)nc2c(C)cc(Br)cn12,-86.9%,8.91µM*,?,nt,8.91µM*,7.31µM*,9.2µM*,4.61µM*,?
COc1ccc(S(=O)(=O)N2CCN(Cc3cccc(C(F)(F)F)c3)CC2)cc1OC,nt,nt,nt,-4.3%,nt,nt,nt,nt,nt
O=C(Nc1cc(C(F)(F)F)ccc1Cl)C(F)(F)C(F)(F)C(F)(F)C(F)(F)C(=O)Nc1cc(C(F)(F)F)ccc1Cl,nt,nt,nt,-22.7%,nt,nt,nt,nt,nt
CC(C)N(Cc1ccccc1)C(=O)COC(=O)c1cc(Cl)ccc1Cl,nt,nt,nt,-15.6%,nt,nt,nt,nt,nt
CCn1ccc2cc(S(=O)(=O)N3CCC(C(=O)NCCCOC(C)C)CC3)ccc21,nt,nt,nt,4.7%,nt,nt,nt,nt,nt
CC(=O)c1cccc(N=c2scc(-c3ccc(S(=O)(=O)N4CCOCC4)cc3)n2CCO)c1,-36.5%,?,i,-28.7%,-38.5%,1.0%,-28.7%,?,7.7%
CCNc1c(NC(=O)NCC2CCCO2)c(=O)oc2ccccc12 (centres undefined),nt,nt,nt,-23.8%,nt,nt,nt,nt,nt
CC(C)C[C@@H](CN1CCCC1CN1C(=S)NC[C@@H]1Cc1ccc(O)cc1)N1C[C@H](Cc2ccccc2)N(CCc2ccccc2)C1=S (some centres undefined),-59.6%,?,i,-47.6%,-19.7%,?,-19.6%,?,26.7%
SMILES,HepG2 tox-1,TGFb inhibitor,ATXN viability,ALOX12 inh,ATXN2 expr inh,TGFb confirm,HepG2 tox-2,CCL64 TGFb inh,COP TGFb inh
O=C(N/N=C/c1cccnc1)c1ccc([N+](=O)[O-])cc1,-2.6%,-16.2%,i,276.8%,-2.9%,nt,nt,nt,nt
Oc1c(C(c2ccccc2Cl)N2CCCC2)ccc2cccnc12 (centres undefined),-63.9%,0.447µM*,i,?,nt,?,?,?,-19.8%
O=C(NC(=S)Nc1cccc(Cl)c1Cl)C1CC1,-24.3%,1.26µM*,i,0.0%,43.2%,1.84µM*,3.66µM*,14.6µM*,63.0%
COc1ccc(-c2nnc(SCC(=O)c3ccc(O)cc3O)o2)cc1,-10.6%,-5.4%,i,-7.8%,3.5%,nt,nt,nt,nt
O=C(NCc1cccnc1)c1cc(Sc2cccc(Cl)c2)nc2ccccc12,-14.4%,11.2µM*,i,-8.2%,-18.7%,?,-28.9%,?,26.7%
O=C(Nc1c(F)cccc1F)N1CCOc2ccc(CN3CCc4ccccc4C3)cc2C1,nt,nt,nt,30.3%,nt,nt,nt,nt,nt
